The list is not random: actives were taken first. Their share in the collection is about 1.6%.
KCNQ2 block: inhibitors of rat KCNQ2 potassium channel | B-score at 10 µM | actives 1.1% (n = 310,000) | AID 2156 | CHO-K1 KCNQ2, FluxOR thallium flux, 20 min; active compounds read low;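 active = fluorescence ratio B-score at most minus 3 library SDs, with starting brightness B-score within 2 library SDs, cut at about -5.5 in these data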
Target sequence (O88943 whole entry, looked up): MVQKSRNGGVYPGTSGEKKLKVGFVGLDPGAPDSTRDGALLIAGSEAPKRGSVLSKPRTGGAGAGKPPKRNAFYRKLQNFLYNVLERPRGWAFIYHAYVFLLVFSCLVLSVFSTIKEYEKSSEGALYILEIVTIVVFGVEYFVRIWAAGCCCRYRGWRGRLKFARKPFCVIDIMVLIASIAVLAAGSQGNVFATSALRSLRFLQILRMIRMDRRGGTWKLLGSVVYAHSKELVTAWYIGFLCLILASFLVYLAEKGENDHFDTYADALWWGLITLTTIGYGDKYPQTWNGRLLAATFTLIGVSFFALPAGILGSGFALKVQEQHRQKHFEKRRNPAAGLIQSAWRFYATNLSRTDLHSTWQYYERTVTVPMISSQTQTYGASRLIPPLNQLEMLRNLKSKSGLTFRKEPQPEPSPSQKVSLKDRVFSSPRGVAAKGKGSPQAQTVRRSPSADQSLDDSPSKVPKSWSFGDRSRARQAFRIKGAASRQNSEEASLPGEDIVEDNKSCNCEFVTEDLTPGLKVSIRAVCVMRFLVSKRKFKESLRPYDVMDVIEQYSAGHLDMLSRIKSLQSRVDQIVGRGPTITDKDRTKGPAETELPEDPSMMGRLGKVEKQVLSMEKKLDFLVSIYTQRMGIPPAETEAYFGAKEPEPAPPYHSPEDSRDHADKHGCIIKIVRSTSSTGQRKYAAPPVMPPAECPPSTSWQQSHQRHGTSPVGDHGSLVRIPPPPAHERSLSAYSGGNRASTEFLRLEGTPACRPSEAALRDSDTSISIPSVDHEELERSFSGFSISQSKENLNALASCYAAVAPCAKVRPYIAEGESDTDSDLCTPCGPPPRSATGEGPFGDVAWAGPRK
KCNQ2 pot: enhances the rat KCNQ2 potassium channel. CHO-K1 KCNQ2, FluxOR thallium flux fluorescence; active compounds read high. actives 0.54% (n = 310,000). B-score at 10 µM;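 active = fluorescence ratio B-score at least 3 SD of library B-scores, with initial fluorescence B-score within 3 of them, cut at about 5.3 in these data; same plate scores as AID 2156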;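 also: B-score of peak minus minimum over baseline fluorescence ratio after K+ and Tl+ stimulus; positive B-score means potentiation of KCNQ2 with more thallium influx and brighter signal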
Numbers without * were called inactive; i = inactive; . = no result shown.

SMILES	KCNQ2 block	KCNQ2 pot
CCC(C)(C)NC(=O)CN(C(=O)C(=O)Nc1ccc2c(c1)OCCO2)N1CCOCC1	i	1.1
O=S(=O)(c1ccccc1Cl)N1CCCC(c2nc(-c3cccnc3)no2)C1 (centres undefined)	i	0.89
O=C(Nc1nc2n(n1)C(c1ccccc1)CC(c1ccc(Cl)cc1)N2)c1ccco1 (centres undefined)	-7.2*	-7.2
COc1ccccc1NC(C)C(=O)N/N=C/c1ccccc1OCc1cccc(Br)c1 (centres undefined)	-6.3*	-6.3
CCOC(=O)C1=NN(c2cccc(Cl)c2)C2=NC(C)=C(C(=O)OC)C(c3cccs3)N12 (centres undefined)	-5.7*	-5.7
CCOC(=O)c1[nH]c(C)c(C(=O)OCC(=O)N2CC(=O)Nc3ccccc32)c1C	i	.
CCC[C@@H](CNC)NC[C@H](Cc1ccccc1)NCCCCc1ccccc1	-6*	-6
Cc1cc(NS(=O)(=O)c2ccc(Nc3nc(-c4sc(NC(=O)c5ccccc5)nc4C)cs3)cc2)no1	-13*	-13
COc1ccc(C)cc1NC(=O)C(Sc1nnc(Nc2ccccc2F)s1)c1ccccc1 (centres undefined)	-6.3*	-6.3
O=C1C2C(c3ccccc3)CC=CC2[C@H](c2ccc(C(F)(F)F)cc2)N1Cc1ccccc1 (some centres undefined)	-7.8*	-7.8
Cc1cccc(N(C(=O)CCC(=O)Nc2cc(C)on2)C(C(=O)NC2CCCC2)c2ccccc2)c1 (centres undefined)	i	0.2
CC1CCCC(C)N1C(=O)CNCc1ccc2c(c1)OCO2 (centres undefined)	i	.
CCNC1=C(Cl)C(=O)c2ccccc2C1=O	i	0.29
Cc1cc(OC2CCCCC2)nc(-c2ccccc2O)n1	-5.8*	-5.8
Cn1c(N)c(S(=O)(=O)N2CCN(c3ccccc3F)CC2)c(=O)n(C)c1=O	i	.
COC(=O)c1ccc2c(=O)n(Cc3ccc(C(=O)NCCCN4CCC(C)CC4)cc3)c(=S)[nH]c2c1	i	1.2
Nc1c2c(nc3sc4c(c13)CCCCC4)CCCCC2	i	.
CC1CC(C)CN(CCCNC(=O)c2ccc3c(c2)ncn3C2CCCC2)C1 (centres undefined)	i	0.16
O=C(Nc1ccc(F)cc1)NC1CCCCCCC1	i	1.1
O=C(CCCCCCCC(=O)c1ccccc1)c1ccccc1	-6.2*	-6.2
Cc1ccc(C(C#N)c2ccc(C(=O)c3ccc(F)cc3)cc2)cc1 (centres undefined)	-6.4*	-6.4
CCOP(=O)(OCC)c1nc(-c2cccc3ccccc23)oc1N1CCCCC1	-6.1*	-6.1
CCC(C)N(C(=O)CSc1nnc(NC(C)C)s1)C1CCS(=O)(=O)C1 (centres undefined)	i	0.01
c1ccc(SCCCCNC2CCCC2)cc1	i	1.2
Cc1cc(S(=O)(=O)Nc2ccc(C(=O)NCc3ccncc3)cc2)ccc1F	i	1
SMILES	KCNQ2 block	KCNQ2 pot
O=C(COc1ccc(Cc2ccccc2)cc1)c1ccc(F)cc1	i	6.7*
Cc1cc(NC(=O)CCC(=O)N(c2ccc(F)cc2)C(C(=O)NC2CCCC2)c2cccnc2)no1 (centres undefined)	i	1.6
COc1ccc(CCN(C)C(=O)C2CCN(C(=O)Nc3ccccc3)CC2)cc1OC	i	0.58
O=C(COC(=O)C12CC3CC(CC(O)(C3)C1)C2)NCCc1ccc(Cl)cc1	i	.
CCCCCCCC(=O)N/N=C/c1ccc(Br)cc1	i	0.99
CC(C)CCNC(=O)CCc1nnc2n(CCCOC(C)C)c(=O)c3ccccc3n12	i	2.5
Cc1ccc(C)c(OCC(=O)N2CCc3ccccc3C2)c1	i	.
O=C(COC(=O)C1(c2ccc(Cl)cc2)CCCC1)N1CCc2ccccc21	-7.3*	-7.3
COc1ccc(CN(C)CC(=O)N2CCc3ccccc3C2)cc1	i	.
CCCCCCCCC(=O)O	i	0.64
O=C(c1cc(-c2ccccn2)nc2ccc(Cl)cc12)N1CCN(CCc2ccccc2)CC1	-5.7*	-5.7
COc1ccc2cc(C(=O)C3CCCN(C(=O)C4=NN(C)C(=O)CC4)C3)ccc2c1 (centres undefined)	i	0.43
CCN(CC)S(=O)(=O)c1ccc(OC(C)C)c(NC(=O)C2=COCCO2)c1	i	.
CC(C)[C@H](NC(=O)N1CCn2c1nc1ccccc12)C(=O)NCC1CCCO1 (some centres undefined)	i	.
CCc1cc(=O)[nH]c(SCC(=O)N2CCC(Cc3ccccc3)CC2)n1	i	0.88
Cc1cccc(N2CCN(C(=O)CSCc3c(C)noc3C)CC2)c1C	-6*	-6
COc1ccc(OCC(=O)Nc2ccc3nc(C)sc3c2)cc1	-9.6*	-9.6
Cc1ccccc1NC(=O)C1C2CCCCC21 (centres undefined)	i	.
CCCCN(CC)C(=O)Cn1ncc2c3ccccc3n(CCC)c2c1=O	i	.
O=C(c1cc(-c2ccccc2)nc2ccccc12)N1CCOCC1	i	.
CCN1CCN(c2nc3c(c(=O)[nH]c(=O)n3C)n2Cc2ccccc2)CC1	i	0.93
COc1cccc(C(C)NC(=O)c2ccncc2)c1 (centres undefined)	i	.
Cc1ccccc1NC(=S)NC(NC(=O)COc1ccccc1)C(Cl)(Cl)Cl (centres undefined)	i	.
CCN(CC)CCCNC(=O)c1[nH]c2ccccc2c1Sc1ccc(Cl)cc1	i	0.71
CCCn1c(C)nc2c(c1=O)c1nc3ccccc3nc1n2CCC1=CCCCC1	i	.
SMILES	KCNQ2 block	KCNQ2 pot
COc1ccc(OC)c(CCNC(=O)c2ccccc2NC(=O)C2=C(C)OCCS2)c1	i	1.2
CN(C)c1nc(NCc2ccccc2)nc(N/N=C/c2ccccc2F)n1	i	.
Cc1cc(C)c(S(=O)(=O)N2CCOC2CNC(=O)C(=O)NCCCn2ccnc2)c(C)c1 (centres undefined)	i	.
O=C(NC(Cc1ccccc1)C(=O)N1CCc2ccccc2C1)c1ccccc1 (centres undefined)	-6.3*	-6.3
O=C(N/N=C/c1sc(N2CCOCC2)nc1-c1ccccc1)c1ccccc1F	i	.
CCOC(=O)N1C2=NC(C(=O)OC)=C(C(=O)OC)[C@@H]3N(Cc4ccccc4)c4ccccc4[C@]23C[C@H]1C(=O)OC	i	.
O=C(CCNC(=O)c1ccc(Br)cc1)Nc1ccccc1N1CCCC1	i	.
CCCc1cc(C(=O)NC2CCCCC2)no1	i	1.1
Cc1noc(C)c1S(=O)(=O)N(CC(=O)NC1CCC(C)CC1)c1ccc(C(C)C)cc1 (centres undefined)	-7.1*	-7.1
Nc1ncc(Br)cc1S(=O)(=O)NCCC(=O)NCCc1ccc(Cl)cc1	i	0.01
CCOC(=O)N1CCN(C(=O)COC(=O)c2ccccc2NCCO)CC1	i	.
CCC(C)C(NS(=O)(=O)c1ccc(C)cc1)C(=O)NCCCN1CCOCC1 (centres undefined)	-5.6*	-5.6
CCCCn1c(N)c(N(CC(C)C)C(=O)CC2CCCC2)c(=O)[nH]c1=O	i	.
CCc1ccc(N(CC(=O)NC(C)C)C(=O)CCC(=O)Nc2ccccn2)cc1	i	.
CCOc1ccc(NC(=O)CSc2nnc(NC(=O)C3CC3)s2)cc1	i	.
COC(=O)C1=CN(c2ccc(OC)cc2)C=C(C(=O)OC)C1c1ccc([N+](=O)[O-])cc1	-5.6*	-5.6
CCS(=O)(=O)c1ncc(Cl)c(C(=O)Nc2ccc(S(=O)(=O)N(C)c3ccccc3)cc2)n1	i	.
COc1ccccc1C(=O)NNC(=S)NC(=O)c1sc2ccccc2c1Cl	i	16*
COc1ccc(-c2n(Cc3ccccc3)c3ccccc3[n+]2Cc2ccccc2)cc1	-6*	-6
Cc1ccc(N(C(=O)CNC(=O)c2ccco2)C(C(=O)NC2CCCCC2)c2cccnc2)cc1 (centres undefined)	i	.

Compound activity from PubChem.
